Inconclusive results are not listed. The call rests on the fitted dose curve; in most records, active means well fitted curve in either direction with a large enough effect (not every such curve was filed as active); inconclusive means small, poorly fitted or top-dose-only effect, or another doubt; inactive means flat fitted curve, though single readings scatter.
Experiment: Stat Signaling Pathway (AID 446)
Conditions: ME-180 (cervical carcinoma) SIE beta-lactamase reporter, IL-6 stimulated, 5 h; at 7.69 µM (top of the series) unless noted
Description: NCGC Assay Overview: The IL-6/STAT signaling pathway was assayed in ME-180 cervical carcinoma cells by a beta-lactamase reporter gene controlled by a STAT Inducible Element (SIE). This reporter is induced by IL-6 at 40 pM AC50 and inhibited by the pan JAK inhibitor, 2-(1,1-Dimethylethyl)-9-fluoro-3,6-dihydro-7H-benz[h]-imidaz[4,5-f]isoquinolin-7-one, at approximately 10 nM AC50. Plated cells were incubated overnight and on the following day, stimulated with 40 pM IL-6 for 5 hrs. The assay was screened at the AC50 of IL-6 activation to identify both inhibitors and activators of IL-6/STAT signaling.
NCGC Assay Protocol Summary: Cells were trypsinized, washed in assay medium (AM, OPTI MEM with 0.5% fetal bovine serum, 0.1 mM nonessential amino acids, 1 mM sodium pyruvate, 10mM HEPES pH 7.3, 100U/ml penicillin, and 100 ug/ml streptomycin) and suspended at 6 x 10e5/ml in AM. Approximately […] cells in 5 uL/well was dispensed into 1536 well plates and the cells were incubated overnight at 37 C. 23 nL of compound were delivered by a pin tool and 1 uL of IL-6 (40 pM final concentration in AM) was added. After centrifugation at 1000 rpm for less than a minute, plates were incubated at 37C for 5 hrs. One uL of detector mix (LiveBLAzerTM, Invitrogen) was added, the plates incubated at room temperature for 2.5 hrs, and fluorescence intensity at 460 and 530 nm emission was measured at 405 nm excitation by an Envision (Perkin Elmer) or Safire II (Tecan). Data were normalized by GeneData to the controls for AC90 stimulation (300 pM IL-6) and to AC90 inhibition (125 nM Jak inhibitor, 40 pM IL-6 in AM).
On the % scale 0 is the no-effect control and ±100 the full control effect.

activity, negative = inhibition, inactive:
c1ccc2c(CN3CCN(Cc4c[nH]c5ccccc45)CC3)c[nH]c2c1 5.49%
O=C(O)[C@@H](S)[C@H](S)C(=O)O 1.47%
O=C(O)/C=C\C=C/c1ccc2c(c1)OCO2 1.24%
CN1CCC[C@@H]1c1cccnc1.O=C(O)c1ccccc1O.O=C([OH2+])c1ccccc1O.O=C([OH2+])c1ccccc1O.O=C([OH2+])c1ccccc1O.[Cu] 12.5%
c1ccc2c[n+](CCCC[n+]3ccc4ccccc4c3)ccc2c1 -5.69%
O=c1cnc2cnc(Oc3ccccc3)nc2n1CCc1ccccc1 -4.75%
Clc1ccc(-c2nnc(-c3cccc4ccccc34)o2)cc1Cl 10.3%
c1ccc2c(c1)-c1nc3ccccc3cc1[C@H]2N1CCOCC1 7.66%
c1ccc2c(c1)nnn2CN1CCOCC1 -18.4%
CC1(CC(=O)O)O[C@H]2CCCCC[C@H]2O1 (stereo not given in full) (tested in a mixture with another compound) 5.55%
N=C(N)c1ccc(/C=C\c2ccc(C(=N)N)cc2)cc1 7.39%
C[C@@H](N)[C@@H](C)Cc1ccccc1 15.9%
Cc1c2cc[n+](CCN3CCCCC3)cc2c(C)c2c1[nH]c1ccc(O)cc12 17.1%
CC(C)Oc1cc(O)c2c(c1)OCC=C2CCC(=O)O 0.331%
O=C(O)c1ccc(C(=O)c2ccccc2)c(C(=O)O)c1 5.54%
NCCSCc1ccccc1Cl 2.36%
O=C(O)C(Cc1ccccc1-c1ccccc1)C(=O)O -0.388%
Cc1cc(N=Cc2c(CO)cnc(C)c2O)c(N=Cc2c(CO)cnc(C)c2O)cc1C.[Zn] 7.49%
CC(=O)Nc1ccc2c(c1)C(=Nc1ccc(C(=O)O)cc1)c1ccccc1-2 4.14%
Cn1c(=O)c2[nH]c(CCCc3ccc([N+](=O)[O-])cc3)nc2n(C)c1=O 6%
O=C(O)c1cccc(S(=O)(=O)NCCO)c1 -2.13%
O=C(O)[C@H]([C@H]1NCCS1)N1C(=O)c2ccccc2C1=O 3.15%
NS(=O)(=O)c1ccc(N=Nc2nc3[nH]cnc(=S)c3[nH]2)cc1 14.2%
CC(C)(C)CNCCO 7.24%
Cc1cccc(CNc2nc(-c3ccc(C(=O)N(C)C)cc3)nc3ccccc23)c1 -18.6%
O=C(O)NCC1CCCCC1 (tested in a mixture with another compound) -1.59%
CC(C)(C)c1ccc(O)c(CN(Cc2cc(C(C)(C)C)ccc2O)C2CCCCC2)c1 6.32%
Cc1nc(N)nc2ccccc12 2.21%
NNS(=O)(=O)c1cc(C(=O)O)cc(C(=O)O)c1 3.48%
C[C@@H](SCc1ccccc1)C(=O)O -3.81%
O=C(O)CNC(=O)c1ccccc1O 6.14%
O=C(Nc1ccc2c(c1)Cc1ccccc1-2)[C@@H]1[C@H](C(=O)O)[C@]2(Cl)C(Cl)=C(Cl)[C@@]1(Cl)C2(Cl)Cl 4.65%
N[C@H](COP(=O)(O)O)C(=O)O 20.2% [at 38 µM]
CN(C)c1ccc(C(c2ccc(N(C)C)cc2)c2ccc([N+](=O)[O-])cc2)cc1 14.9%
CN1[C@@H](c2ccccc2)CC(=NO)C[C@H]1c1ccccc1 5.8%
Cc1ccc(N(Cc2ccccc2)Cc2ccccc2)cc1 3.16%
C=C(NC(=O)C(=C)NC(=O)c1csc(C2=N[C@@H]3c4csc(n4)[C@@H]4NC(=O)c5csc(n5)[C@@H]([C@](C)(O)[C@H](C)O)NC(=O)[C@@H]5CSC(=N5)/C(=C/C)NC(=O)[C@@H]([C@H](C)O)NC(=O)c5csc(n5)[C@]3(CC2)NC(=O)[C@@H](C)NC(=O)C(=C)NC(=O)[C@@H](C)NC(=O)[C@@H]([C@@H](C)CC)N[C@H]2C=Cc3c([C@H](C)O)cc(nc3[C@@H]2O)C(=O)O[C@H]4C)n1)C(N)=O -4.53% [at 17.2 µM]
CN(C)CCNCCN 4.92%
O=c1ccn([C@@H]2O[C@@H](COP(=O)(O)OP(=O)(O)O)[C@H](O)[C@@H]2O)c(=O)[nH]1 11.6% [at 38 µM]
Cc1ccc(S(=O)(=O)NC(=O)Nc2ncn[nH]2)cc1 0.243%
